The full ranking holds about 68,000 sequences; the median of “fluorescence intensity (a.u.)” is about 9,100, and the highest 2% start at about 16,000. Shown is part of a subset that was picked to be rich in the highest values.

Data on 43 sequences can be found in paper PMC7819943, “Rice protein-binding microarrays: a tool to detect cis-acting elements near promoter regions in rice”.

The target in this assay is OsWRKY34 (Oryza sativa, UniProt Q0JBA9 1-250). Kind of assay: protein-binding microarray (RPBM); PBS, 2% BSA, 51.3 ng/ul salmon testes DNA, 50 uM zinc acetate, 200 nM TF, 25 C, 1 h; high values mean tight binding. Conditions: protein: recombinant; tags: N-terminal polyhistidine and DsRed monomer fusion (pET32a); label: CyDye5-dUTP incorporated in the synthesized complementary strand; 3' TTTTT single-stranded linker to array surface; dsDNA, one strand shown. Summed up: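 Transcription factors were each fused at the N-terminus to a polyhistidine tag plus DsRed and expressed in E. coli BL21-CodonPlus before Ni–NTA purification. Binding to a double-stranded custom Agilent array was carried out with 200 nM protein at 25 °C for 1 h in PBS, 2% BSA, salmon testes DNA and 50 µM zinc acetate. The binding signal is per-feature fluorescence intensity, in arbitrary units, on an Axon 4000B scanner.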
OsWRKY34, sequence (Q0JBA9 entry or part of it): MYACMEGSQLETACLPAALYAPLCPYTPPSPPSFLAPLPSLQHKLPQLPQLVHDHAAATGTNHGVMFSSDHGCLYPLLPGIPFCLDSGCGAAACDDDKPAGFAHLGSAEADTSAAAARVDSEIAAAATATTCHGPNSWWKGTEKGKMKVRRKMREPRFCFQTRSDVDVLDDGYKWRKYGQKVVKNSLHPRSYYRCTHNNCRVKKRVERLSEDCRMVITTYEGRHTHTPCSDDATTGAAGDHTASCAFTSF
Take “ACCCGAGATCTGATTCACTACCGCCGCCGGATCAAGCCACCGGAGTCACCTAGTGCAG”: the binding signal was 8320 fluorescence intensity (a.u.). “CATGTCCAACGTTTGACCATTTGCCTTATTTAAAATTTTTCGGAGTCACCTAGTGCAG”: the binding signal is 9250 fluorescence intensity (a.u.). To “AATTTTGTATATTCGTTTGCACGTTTTTAAAACTCCTAAACGGAGTCACCTAGTGCAG” belongs 65500 fluorescence intensity (a.u.). In the case of “GGTGCGGCGGTGGGCGGCATGGAGATGGGGAGAGGAGGCGCGGAGTCACCTAGTGCAG” it was 10600 fluorescence intensity (a.u.). In the case of “CCACACTTGCCCGCTACCCACTCTGATCTATCTCCACTGTCGGAGTCACCTAGTGCAG” it was 9630 fluorescence intensity (a.u.); in that of “AATGTTTGACGCCGTTGACTTTTTTAAACATGTTTGACCACGGAGTCACCTAGTGCAG”, 42500 fluorescence intensity (a.u.); in that of “AAATTTATTGTTTGGCTGGAAGACGTGGGGTTTTAAGAGGCGGAGTCACCTAGTGCAG”, 8370 fluorescence intensity (a.u.). Turning to “TCTCACTCTCGAGCCATCGTCTTCAGCTCGCTCATTACTGCGGAGTCACCTAGTGCAG”, the binding signal was 9030 fluorescence intensity (a.u.).

In the case of “TTTTTTTTACCGGCCTAGTTGACCACCAACCAAGCAGTACCGGAGTCACCTAGTGCAG”, the binding signal is 10100 fluorescence intensity (a.u.). In the case of “GGTTGAGGCTGTTTTCCGATCGTTCCGACCGTTTTCATCCCGGAGTCACCTAGTGCAG” it was 8700 fluorescence intensity (a.u.). In the case of “TATTTGACTTCCGGCTTTTGTTTCCTTGATACTTTACTCTCGGAGTCACCTAGTGCAG” it was 9780 fluorescence intensity (a.u.); in that of “TCGGAGTGGGGAGATGGTGTCGGGGTGCTGGGTTTCCGGGCGGAGTCACCTAGTGCAG”, 13100 fluorescence intensity (a.u.); in that of “TGGATCTGGTGTGTTAGTTTGGATTTGTGTTTGTCCTTTTCGGAGTCACCTAGTGCAG”, 12600 fluorescence intensity (a.u.). To “CTCGAGCGGCGGTGGGGATGGGGATGGGGCGGCGGCGACGCGGAGTCACCTAGTGCAG” belongs 17000 fluorescence intensity (a.u.). “GTGGAGGTCGGGGTCGGGGAGGATGAGGAGGAGGGTGTGGCGGAGTCACCTAGTGCAG”: the binding signal is 10100 fluorescence intensity (a.u.). In the case of “GCCGCATGGTGGTGCTGGTTGGGGTGGTGGTGGTGGCGGCCGGAGTCACCTAGTGCAG” it was 14800 fluorescence intensity (a.u.); in that of “GGTGGGGTTGGCAGCTTTCGTGCTTGGTCAACCGGGCATGCGGAGTCACCTAGTGCAG”, 8520 fluorescence intensity (a.u.). Regarding “GTTTCTTACCCATCTACTATGGCCTATTTAACCCTGCGCCCGGAGTCACCTAGTGCAG”, the binding signal is 11000 fluorescence intensity (a.u.). To “CTGCACTGTTTGCCTCAGTTGGGTTGGTTTGGTTTGGTTGCGGAGTCACCTAGTGCAG” belongs 48200 fluorescence intensity (a.u.); to “TGTGGAGTTTGAGGATTGCACAATAATCTCAGGGGCGGGCCGGAGTCACCTAGTGCAG”, 8590 fluorescence intensity (a.u.). For the sequence “TCGTTTGGTTGGCGGGAGTTTTAAGAGGGATTAGGAGTTTCGGAGTCACCTAGTGCAG”, the binding signal is 9020 fluorescence intensity (a.u.).

Take “CCATTCTTTCATCTCGCTTCACCTCATCGCCATTGCCATCCGGAGTCACCTAGTGCAG”: the binding signal is 8810 fluorescence intensity (a.u.). To “TTGATTTCGTTGGGGTTTGCGTTGCGTGCGGAGGACGGGGCGGAGTCACCTAGTGCAG” belongs 15200 fluorescence intensity (a.u.); to “CGCGGGGAGGGAGGGAGGGAAGGAGAGGAGGAAGAGGATGCGGAGTCACCTAGTGCAG”, 9410 fluorescence intensity (a.u.); to “ATATGGCATCTCGGTTTCGTCTTAACAGGGTATTGCACTACGGAGTCACCTAGTGCAG”, 9900 fluorescence intensity (a.u.). To “TATCACGATATTCTACCTCGCTCTCATGGGCTAGATCACCCGGAGTCACCTAGTGCAG” belongs 9500 fluorescence intensity (a.u.); to “ATTTTTTATGGGTGTTTGGTTAGTGGGTGGGAGTGGGATACGGAGTCACCTAGTGCAG”, 12000 fluorescence intensity (a.u.); to “TTTTTTTCAATTCGTTTTTTTTTCATTTTTCATCGTCTTTCGGAGTCACCTAGTGCAG”, 8400 fluorescence intensity (a.u.). In the case of “AACCCACCTATCTTGTTTTCCACGTGTACGCTTTTCAAACCGGAGTCACCTAGTGCAG” it was 19200 fluorescence intensity (a.u.); in that of “CCTATTCTAACACTGACGGGTGGGTCTCACAGGGTGACTCCGGAGTCACCTAGTGCAG”, 16900 fluorescence intensity (a.u.); in that of “TGTCAACCCGCGCCTCCGATTTCTCCAGCTTTTCTTTCCCCGGAGTCACCTAGTGCAG”, 12800 fluorescence intensity (a.u.). For the sequence “CTTTCTTGCAATTTTGGTCTTCTTTCCTTTTGATTTGGTTCGGAGTCACCTAGTGCAG”, the binding signal is 9200 fluorescence intensity (a.u.). In the case of “GCAATCCGTGTAATTAATTATTTTTTCGTTTATACTCTCTCGGAGTCACCTAGTGCAG” it was 10200 fluorescence intensity (a.u.). Turning to “ACGGCATCAAATCTCTGTTTGTACATGTGCCCCTGTTCTTCGGAGTCACCTAGTGCAG”, the binding signal is 9440 fluorescence intensity (a.u.). In the case of “GCAGTACACTGATACGATACAATCGTTGACTGTTTCAGGACGGAGTCACCTAGTGCAG” it was 9230 fluorescence intensity (a.u.). In the case of “AAGGTTCGTTTCATTTTTTTTTACTTAATTAACTATTCCTCGGAGTCACCTAGTGCAG” it was 8740 fluorescence intensity (a.u.). In the case of “CTTTCCGTCGCGTCTCGTCTTCTCATGGTTGCAACTCTCCCGGAGTCACCTAGTGCAG” it was 18100 fluorescence intensity (a.u.); in that of “GGGTGGAGCTGAACTGATGGGCCGAACTATGTATGGTTGGCGGAGTCACCTAGTGCAG”, 9030 fluorescence intensity (a.u.); in that of “GCTCCGACTCCCTGTTTCCTGGTCCTCTTTTACACCGGCTCGGAGTCACCTAGTGCAG”, 15100 fluorescence intensity (a.u.). Turning to “ACACCGTTGACTTTTCGACTAACGTTTGACCATTTGTTTTCGGAGTCACCTAGTGCAG”, the binding signal is 49300 fluorescence intensity (a.u.). To “AGCCTTCCGGTGAACTCCGGCGACGGGCGGGTGTGGGGATCGGAGTCACCTAGTGCAG” belongs 11000 fluorescence intensity (a.u.). In the case of “GGGCATATTTCTCTATTTTTCTATTCCTATGGTTTGAAATCGGAGTCACCTAGTGCAG”, the binding signal was 9080 fluorescence intensity (a.u.).

With “AACCAAACAACCGTTGTCTTGGCACAGCTGTCGCAACCTGCGGAGTCACCTAGTGCAG”, the binding signal is 8200 fluorescence intensity (a.u.).
